# Values joined by “and” are separate entries in the source; they are usually repeats but may differ in a detail not shown here. Equal entries are not always repeated. Results filed as inconclusive are left out. Entries that show only a call come without a potency. Active and inactive are the calls of the source. The call rests on the fitted dose curve; in most records, active means well fitted cell-killing curve with a large enough effect; inconclusive means small, poorly fitted or top-dose-only effect; inactive means flat fitted curve, though single readings scatter.
# Experiment: Cellular viability qHTS for adrenocortical cancer (ACC) cell line NCI-H295R (AID 1963990); further: nearly all actives have a fitted effect of over 60% in size
# Details: CellTiter-Glo ATP luminescence, 48 h; series mostly up to 46.1 µM
# Summary of the method: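 CellTiter-Glo ATP luminescence, read 48 h after compound addition, measured viability of NCI-H295R adrenocortical cells grown serum-free with ITS. Final concentrations spanned up to 46 uM. Data normalized to DMSO and doxorubicin, fitted for IC50 and maximal response.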
row,SMILES,Potency
1,C=CCSCC1Nc2cc(Cl)c(S(N)(=O)=O)cc2S(=O)(=O)N1 (configuration not stated),inactive
2,Cc1cc(O[C@@H](CCC(F)(F)F)c2ccc(C(=O)NCCC(=O)O)cc2)cc(C)c1-c1ccc(C(C)(C)C)cc1,22.4 µM (active)
3,CCc1nnc(NS(=O)(=O)c2ccc(N)cc2)s1,inactive
4,O=C1O[C@H]([C@@H](O)CO)C(O)=C1O,inactive
5,C[C@@H]1C[C@H]2[C@@H]3C[C@H](F)C4=CC(=O)C=C[C@]4(C)[C@@]3(F)[C@@H](O)C[C@]2(C)[C@@]1(O)C(=O)CO,inactive
6,C/C=C1\NC(=O)[C@H]2CSSCC/C=C\[C@H](CC(=O)N[C@H](C(C)C)C(=O)N2)OC(=O)[C@H](C(C)C)NC1=O,0.0631 µM (active)
7,CC1(C)O[C@@H]2C[C@H]3[C@@H]4CCC5=CC(=O)CC[C@]5(C)[C@@]4(F)[C@@H](O)C[C@]3(C)[C@]2(C(=O)CCl)O1,inactive
8,CN(C)C/C=C/C(=O)Nc1ccc(C(=O)N2CCC[C@@H](Nc3ncc(Cl)c(-c4c[nH]c5ccccc45)n3)C2)cc1,10 µM (active)
9,CCc1cc2cc(OC)c(OC)cc2c(Cc2ccccc2)n1,inactive
10,COc1cccc2c1C(=O)c1c(O)c3c(c(O)c1C2=O)C[C@@](O)(C(C)=O)C[C@@H]3O[C@H]1C[C@H](N)[C@H](O)[C@H](C)O1,461 nM (active) and 2.24 µM (active)
11,CC(C)(C)NC(=O)c1cncn1C1CCN(c2ccc(-c3nnc(C(F)(F)F)o3)cn2)CC1,2.82 µM (active)
12,CCCCC(CC)COC(=O)c1ccccc1C(=O)O (configuration not stated),inactive

# — PubChem BioAssay (NCATS)
